The supplement of paper PMC10849652
Of roughly 7,900 targets only a part is listed; those with a hit were picked by preference. About 0.6% of all pairs of compound and target were hits. Values without a mark were called inactive.

Tests used:
Assay in all cases: log2 fold change, soluble protein after heating vs DMSO (PISA); higher = thermal stabilisation; K562 cells, 10 uM, 30 min; active = over 0.2 and 3.5 SD of the protein, either way, in both replicates (recomputed)
[1] = compound: CS(=O)(=O)c1ccc(-c2cnc(N)c(C(=O)Nc3ccccc3)n2)cc1
Procedure, shortened: (§1)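 K562 cells (2×10^6 cells/mL) were treated with 10 μM compound for 30 min, and aliquots were heated for 3 min over 48°C-58°C. Pooled aliquots were extracted in PBS with 0.5% NP-40 at 4°C, and the supernatant after 21,000xg for 90 min was measured by TMTpro 16plex LC-MS/MS with channel sums equalised. Reported thermal stability, relative to control samples and from duplicates, is a log2 fold change.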

crizotinib = compound: C[C@@H](Oc1cc(-c2cnn(C3CCNCC3)c2)cnc1N)c1c(Cl)ccc(F)c1Cl [crizotinib]
Procedure, shortened: as §1

[2] = compound: C[C@@H]1COCCN1C2=NC(=NC(=C2)C3(CC3)S(=O)(=O)C)C4=C5C=CNC5=CC=C4
Procedure, shortened: as §1

[3] = compound: C[C@H](C1=CC=C(C=C1)C(=O)NC2=C3C=CNC3=NC=C2)N
Procedure, shortened: as §1

duvelisib = compound: C[C@H](Nc1ncnc2nc[nH]c12)c1cc2cccc(Cl)c2c(=O)n1-c1ccccc1 [duvelisib]
Procedure, shortened: as §1

gandotinib = compound: Cc1cc(Nc2cc(CN3CCOCC3)c3nc(C)c(Cc4ccc(Cl)cc4F)n3n2)n[nH]1 [gandotinib]
Procedure, shortened: as §1

tozasertib = compound: Cc1cc(Nc2cc(N3CCN(C)CC3)nc(Sc3ccc(NC(=O)C4CC4)cc3)n2)n[nH]1 [tozasertib]
Procedure, shortened: as §1

[4] = compound: Cc1cc(SCc2sc(-c3ccc(C(F)(F)F)cc3)nc2C)ccc1OCC(=O)O
Procedure, shortened: as §1

doramapimod = compound: Cc1ccc(-n2nc(C(C)(C)C)cc2NC(=O)Nc2ccc(OCCN3CCOCC3)c3ccccc23)cc1 [doramapimod]
Procedure, shortened: as §1

ispinesib = compound: Cc1ccc(C(=O)N(CCCN)[C@@H](c2nc3cc(Cl)ccc3c(=O)n2Cc2ccccc2)C(C)C)cc1 [ispinesib]
Procedure, shortened: as §1

bafetinib = compound: Cc1ccc(NC(=O)c2ccc(CN3CC[C@H](N(C)C)C3)c(C(F)(F)F)c2)cc1Nc1nccc(-c2cncnc2)n1 [bafetinib]
Procedure, shortened: as §1

[5] = compound: Cc1cccc(CC(=O)N2CCc3c2ccc(-c2cn(C)c4ncnc(N)c24)c3F)n1
Procedure, shortened: as §1

nilotinib = compound: Cc1cn(-c2cc(NC(=O)c3ccc(C)c(Nc4nccc(-c5cccnc5)n4)c3)cc(C(F)(F)F)c2)cn1 [nilotinib]
Procedure, shortened: as §1

[6] = compound: Cc1nc(Nc2n[nH]c3c2CN(C(=O)N[C@H](CN(C)C)c2ccccc2)C3(C)C)c2sccc2n1
Procedure, shortened: as §1

dasatinib = compound: Cc1nc(Nc2ncc(C(=O)Nc3c(C)cccc3Cl)s2)cc(N2CCN(CCO)CC2)n1 [dasatinib]
Procedure, shortened: as §1

[7] = compound: Cc1ncc(-c2ccnc(Nc3ccc(S(C)(=O)=O)cc3)n2)n1C(C)C
Procedure, shortened: as §1

[8] = compound: Cn1cc(-c2ccc3c(c2)CCN3C(=O)Cc2cccc(C(F)(F)F)c2)c2c(N)ncnc21
Procedure, shortened: as §1

[9] = compound: Cn1cc(-c2ccc3nnc(C(F)(F)c4ccc5ncccc5c4)n3n2)cn1
Procedure, shortened: as §1

tipifarnib = compound: Cn1cncc1[C@@](N)(c1ccc(Cl)cc1)c1ccc2c(c1)c(-c1cccc(Cl)c1)cc(=O)n2C [tipifarnib]
Procedure, shortened: as §1

mubritinib = compound: FC(F)(F)c1ccc(/C=C/c2nc(COc3ccc(CCCCn4ccnn4)cc3)co2)cc1 [mubritinib]
Procedure, shortened: as §1

Sequence of UniProt P36405 (P36405 whole entry, looked up): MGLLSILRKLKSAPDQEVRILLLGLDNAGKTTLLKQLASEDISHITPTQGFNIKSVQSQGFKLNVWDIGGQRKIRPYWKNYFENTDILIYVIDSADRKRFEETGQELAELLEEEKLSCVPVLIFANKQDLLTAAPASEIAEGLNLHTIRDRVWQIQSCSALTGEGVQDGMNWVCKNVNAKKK
Sequence of UniProt O60488 (O60488 whole entry, looked up): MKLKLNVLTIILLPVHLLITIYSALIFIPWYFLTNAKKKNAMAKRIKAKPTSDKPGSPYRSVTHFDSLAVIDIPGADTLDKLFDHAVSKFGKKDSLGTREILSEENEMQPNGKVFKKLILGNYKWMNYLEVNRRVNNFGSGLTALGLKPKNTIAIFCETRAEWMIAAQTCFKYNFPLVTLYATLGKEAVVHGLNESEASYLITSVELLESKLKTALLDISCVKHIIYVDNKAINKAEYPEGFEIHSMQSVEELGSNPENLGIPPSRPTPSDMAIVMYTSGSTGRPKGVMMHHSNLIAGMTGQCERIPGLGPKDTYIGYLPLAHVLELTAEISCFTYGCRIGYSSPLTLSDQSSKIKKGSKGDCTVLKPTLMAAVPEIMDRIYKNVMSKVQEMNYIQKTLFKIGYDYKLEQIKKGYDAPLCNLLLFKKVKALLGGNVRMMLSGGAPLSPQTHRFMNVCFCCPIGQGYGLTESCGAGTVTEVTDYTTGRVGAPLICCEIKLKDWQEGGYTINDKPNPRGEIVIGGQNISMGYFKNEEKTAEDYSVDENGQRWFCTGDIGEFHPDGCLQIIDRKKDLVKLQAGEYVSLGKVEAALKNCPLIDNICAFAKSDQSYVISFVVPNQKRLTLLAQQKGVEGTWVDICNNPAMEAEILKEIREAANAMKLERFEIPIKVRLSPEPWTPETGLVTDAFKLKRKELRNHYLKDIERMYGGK
Sequence of UniProt Q9NX46 (Q9NX46 whole entry, looked up): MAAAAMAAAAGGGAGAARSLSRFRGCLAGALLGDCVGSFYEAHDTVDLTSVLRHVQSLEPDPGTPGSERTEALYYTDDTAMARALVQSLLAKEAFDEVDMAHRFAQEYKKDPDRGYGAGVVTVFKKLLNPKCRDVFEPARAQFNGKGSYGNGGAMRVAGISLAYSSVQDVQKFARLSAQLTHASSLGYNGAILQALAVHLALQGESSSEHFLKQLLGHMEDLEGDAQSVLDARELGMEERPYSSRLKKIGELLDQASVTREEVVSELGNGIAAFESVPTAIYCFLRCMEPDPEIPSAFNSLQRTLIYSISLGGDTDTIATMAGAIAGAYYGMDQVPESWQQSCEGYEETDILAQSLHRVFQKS
Sequence of UniProt Q96GS6 (Q96GS6 whole entry, looked up): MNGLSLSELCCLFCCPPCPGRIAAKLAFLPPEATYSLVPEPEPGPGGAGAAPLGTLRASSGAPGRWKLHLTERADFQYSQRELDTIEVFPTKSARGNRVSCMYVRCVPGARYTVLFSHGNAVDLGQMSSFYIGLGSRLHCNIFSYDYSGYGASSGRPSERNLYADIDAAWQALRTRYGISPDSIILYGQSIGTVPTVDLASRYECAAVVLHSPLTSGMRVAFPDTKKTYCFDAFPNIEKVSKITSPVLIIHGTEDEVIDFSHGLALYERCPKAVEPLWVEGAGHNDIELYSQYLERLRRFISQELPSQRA
Sequence of UniProt Q7L1Q6 (Q7L1Q6 whole entry, looked up): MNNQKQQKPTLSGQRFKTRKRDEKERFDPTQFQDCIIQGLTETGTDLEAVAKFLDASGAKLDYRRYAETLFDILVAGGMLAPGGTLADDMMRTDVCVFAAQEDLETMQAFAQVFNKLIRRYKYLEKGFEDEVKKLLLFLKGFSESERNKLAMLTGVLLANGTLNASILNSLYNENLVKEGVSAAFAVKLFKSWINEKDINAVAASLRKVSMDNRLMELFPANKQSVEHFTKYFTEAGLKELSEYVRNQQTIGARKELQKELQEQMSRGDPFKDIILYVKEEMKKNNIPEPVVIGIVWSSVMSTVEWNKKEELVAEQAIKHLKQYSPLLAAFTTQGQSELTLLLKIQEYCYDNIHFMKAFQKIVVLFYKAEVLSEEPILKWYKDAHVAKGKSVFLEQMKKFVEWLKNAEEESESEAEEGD
Sequence of UniProt O00170 (O00170 whole entry, looked up): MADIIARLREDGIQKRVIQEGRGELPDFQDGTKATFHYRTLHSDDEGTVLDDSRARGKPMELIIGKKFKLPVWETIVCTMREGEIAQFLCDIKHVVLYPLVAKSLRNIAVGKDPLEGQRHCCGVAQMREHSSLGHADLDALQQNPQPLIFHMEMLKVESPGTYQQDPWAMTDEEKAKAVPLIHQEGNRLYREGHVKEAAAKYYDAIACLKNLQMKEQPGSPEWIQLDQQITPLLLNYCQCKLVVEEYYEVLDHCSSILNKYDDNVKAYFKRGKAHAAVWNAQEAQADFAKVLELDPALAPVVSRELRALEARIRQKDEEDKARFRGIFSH
Sequence of UniProt Q9NX38 (Q9NX38 whole entry, looked up): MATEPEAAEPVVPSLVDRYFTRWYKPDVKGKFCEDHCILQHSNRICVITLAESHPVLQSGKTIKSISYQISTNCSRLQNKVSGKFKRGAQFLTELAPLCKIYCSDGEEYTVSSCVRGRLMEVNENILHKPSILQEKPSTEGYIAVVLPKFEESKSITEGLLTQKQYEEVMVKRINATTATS
Sequence of UniProt Q13685 (Q13685 whole entry, looked up): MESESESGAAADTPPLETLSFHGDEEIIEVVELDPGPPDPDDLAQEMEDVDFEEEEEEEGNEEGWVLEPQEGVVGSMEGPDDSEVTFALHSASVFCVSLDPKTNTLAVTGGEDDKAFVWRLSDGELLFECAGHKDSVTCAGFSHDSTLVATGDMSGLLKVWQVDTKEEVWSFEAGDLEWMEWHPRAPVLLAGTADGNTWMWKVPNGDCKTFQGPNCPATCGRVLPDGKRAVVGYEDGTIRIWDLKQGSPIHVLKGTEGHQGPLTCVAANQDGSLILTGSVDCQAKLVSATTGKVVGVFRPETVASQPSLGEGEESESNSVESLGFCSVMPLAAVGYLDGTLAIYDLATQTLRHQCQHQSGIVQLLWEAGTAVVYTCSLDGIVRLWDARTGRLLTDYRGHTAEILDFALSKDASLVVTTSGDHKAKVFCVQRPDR
Sequence of UniProt Q15904 (Q15904 whole entry, looked up): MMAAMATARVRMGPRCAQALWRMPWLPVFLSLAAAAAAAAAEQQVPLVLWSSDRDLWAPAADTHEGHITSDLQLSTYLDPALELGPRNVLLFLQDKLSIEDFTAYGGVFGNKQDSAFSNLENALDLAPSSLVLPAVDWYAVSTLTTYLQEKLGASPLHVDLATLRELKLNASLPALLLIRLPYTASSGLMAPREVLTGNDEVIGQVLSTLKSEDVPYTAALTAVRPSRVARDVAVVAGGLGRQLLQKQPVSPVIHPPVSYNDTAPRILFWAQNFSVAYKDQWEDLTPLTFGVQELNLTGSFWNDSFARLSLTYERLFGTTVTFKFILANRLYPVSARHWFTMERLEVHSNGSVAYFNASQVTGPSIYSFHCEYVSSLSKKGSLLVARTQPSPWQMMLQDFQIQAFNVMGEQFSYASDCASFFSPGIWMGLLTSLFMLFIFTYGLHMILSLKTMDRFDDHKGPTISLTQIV
Sequence of UniProt Q99798 (Q99798 whole entry, looked up): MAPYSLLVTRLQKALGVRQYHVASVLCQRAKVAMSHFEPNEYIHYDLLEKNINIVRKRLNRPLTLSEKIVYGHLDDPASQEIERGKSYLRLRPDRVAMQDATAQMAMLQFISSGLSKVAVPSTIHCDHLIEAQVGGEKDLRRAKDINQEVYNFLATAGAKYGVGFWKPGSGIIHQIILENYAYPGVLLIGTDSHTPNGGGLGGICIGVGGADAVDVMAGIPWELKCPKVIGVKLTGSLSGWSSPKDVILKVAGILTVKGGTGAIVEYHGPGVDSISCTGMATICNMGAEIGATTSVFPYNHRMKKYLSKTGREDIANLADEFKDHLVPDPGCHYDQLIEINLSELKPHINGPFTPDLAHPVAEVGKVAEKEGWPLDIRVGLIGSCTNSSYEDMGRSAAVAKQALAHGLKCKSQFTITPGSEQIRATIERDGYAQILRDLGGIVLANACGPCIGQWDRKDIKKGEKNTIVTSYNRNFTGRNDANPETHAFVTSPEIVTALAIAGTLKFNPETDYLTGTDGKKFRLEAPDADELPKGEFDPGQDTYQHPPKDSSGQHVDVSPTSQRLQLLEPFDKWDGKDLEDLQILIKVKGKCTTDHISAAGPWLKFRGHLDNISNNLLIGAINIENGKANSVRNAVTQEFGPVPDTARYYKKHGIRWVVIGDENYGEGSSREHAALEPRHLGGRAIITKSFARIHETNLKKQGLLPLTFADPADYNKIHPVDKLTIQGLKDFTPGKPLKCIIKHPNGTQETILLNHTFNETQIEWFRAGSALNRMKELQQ
Sequence of UniProt Q9BRQ8 (Q9BRQ8 whole entry, looked up): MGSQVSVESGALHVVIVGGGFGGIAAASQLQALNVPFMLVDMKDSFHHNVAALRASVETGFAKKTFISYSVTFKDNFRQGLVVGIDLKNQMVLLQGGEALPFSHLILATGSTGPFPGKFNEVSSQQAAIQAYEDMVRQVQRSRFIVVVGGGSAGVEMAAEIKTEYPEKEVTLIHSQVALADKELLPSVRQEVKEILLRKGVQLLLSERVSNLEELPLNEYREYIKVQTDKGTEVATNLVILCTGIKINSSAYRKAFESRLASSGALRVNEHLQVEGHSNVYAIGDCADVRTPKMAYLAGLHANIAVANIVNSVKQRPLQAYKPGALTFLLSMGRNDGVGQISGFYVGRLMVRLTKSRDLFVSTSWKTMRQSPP
Sequence of UniProt Q16864 (Q16864 whole entry, looked up): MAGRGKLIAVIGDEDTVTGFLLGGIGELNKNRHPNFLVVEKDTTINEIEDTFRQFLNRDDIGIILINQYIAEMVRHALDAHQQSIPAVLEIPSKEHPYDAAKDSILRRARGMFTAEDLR

Row | Target | log2 fold change [1] | log2 fold change (crizotinib) | log2 fold change [2] | log2 fold change [3] | log2 fold change (duvelisib) | log2 fold change (gandotinib) | log2 fold change (tozasertib) | log2 fold change [4] | log2 fold change (doramapimod) | log2 fold change (ispinesib) | log2 fold change (bafetinib) | log2 fold change [5] | log2 fold change (nilotinib) | log2 fold change [6] | log2 fold change (dasatinib) | log2 fold change [7] | log2 fold change [8] | log2 fold change [9] | log2 fold change (tipifarnib) | log2 fold change (mubritinib)
1 | AAMP (UniProt Q13685) | 0.027 | 0.115 | -0.007 | -0.006 | 0.022 | -0.047 | 0.053 | -0.03 | -0.037 | 0.038 | 0.011 | 0.014 | 0.009 | 0.005 | 0.04 | 0.012 | -0.038 | -0.028 | -0.026 | 0.02
2 | ABITRAM (UniProt Q9NX38) | 0.055 | 0.012 | 0.1 | -0.011 | 0.029 | 0.169 | -0.012 | 0.079 | 0.006 | 0.108 | 0.016 | 0.116 | -0.327 | -0.146 | -0.316 | -0.442 (active) | -0.004 | 0.026 | -0.031 | 0.046
3 | ARL3 (UniProt P36405) | 0.029 | 0.041 | 0.019 | -0.017 | 0.08 | 0.025 | 0.033 | -0.012 | -0.003 | 0.063 | -0.024 | -0.029 | 0.011 | 0.006 | 0.001 | -0.003 | 0.022 | -0.018 | -0.034 | 0.029
4 | ADPRHL2 (UniProt Q9NX46) | 0.052 | 0.092 | 0.045 | -0.072 | 0.17 | 0.07 | -0.077 | 0.039 | -0.017 | 0.303 (active) | 0.201 | 0.029 | 0.013 | 0.164 | -0.034 | 0.124 | 0.082 | 0.052 | -0.159 | 0.349 (active)
5 | ATP6AP1 (UniProt Q15904) | -0.006 | -0.134 | -0.161 | 0.146 | -0.056 | -0.03 | 0.028 | 0.055 | 0.045 | -0.317 (active) | -0.052 | 0.025 | 0.024 | -0.041 | 0.016 | -0.041 | -0.081 | -0.064 | 0.011 | -0.051
6 | AIP (UniProt O00170) | 0.031 | 0.039 | 0.075 | -0.055 | 0.014 | -0.058 | 0.064 | 0.038 | -0.024 | 0.011 | 0.017 | 0.02 | -0.062 | -0.009 | -0.144 | 0.056 | 0.031 | 0.012 | -0.058 | 0.015
7 | ATP6V1F isoform 2 (UniProt Q16864) | -0.303 | 0.034 | -0.025 | -0.031 | 0.309 | 0.138 | 0.06 | -0.043 | 0.007 | 0.076 | 0 | -0.053 | 0.078 | -0.03 | 0.034 | -0.028 | 0.101 | 0.132 | 0.32 | 0.045
8 | ABHD17A isoform 2 (UniProt Q96GS6) | -0.027 | -0.135 | -0.03 | -0.015 | -0.008 | -0.283 | -0.024 | 0.016 | 0.004 | -0.129 | -0.051 | 0.044 | -0.054 | 0.047 | -0.023 | 0.018 | 0.028 | 0.068 | -0.042 | 0.061
9 | BAIAP2 (UniProt Q9UQB8) | 0.023 | -0.115 | 0 | -0.039 | 0.014 | -0.053 | -0.061 | 0.08 | 0.086 | -0.057 | -0.009 | 0.032 | -0.061 | -0.05 | -0.066 | -0.038 | 0.03 | -0.032 | -0.035 | 0.06
10 | BZW1 isoform 3 (UniProt Q7L1Q6) | 0.007 | -0.426 | 0.007 | 0.051 | -0.03 | -0.189 | 0.054 | 0.181 | -0.008 | -0.209 | 0.002 | 0.167 | -0.124 | -0.138 | -0.283 | 0.03 | 0.017 | 0.011 | -0.364 | 0.089
11 | ACSL4 (UniProt O60488) | 0.02 | -0.338 (active) | 0.07 | 0.099 | 0.045 | -0.089 | 0.032 | 0.151 | 0.01 | -0.311 (active) | -0.021 | -0.014 | -0.027 | -0.063 | -0.222 | 0.087 | 0.05 | 0.115 | -0.134 | -0.078
12 | BMP2K (UniProt Q9NSY1) | 0.136 | 0.411 (active) | 0 | 0.402 (active) | -0.078 | 0.319 | 0.318 | -0.051 | 0.024 | -0.017 | 0.037 | -0.107 | -0.067 | 0.534 (active) | 0 | 0.34 | -0.016 | -0.036 | 0.016 | -0.042
13 | AIFM2 (UniProt Q9BRQ8) | 0.039 | 0.098 | -0.013 | -0.067 | 0.07 | 0.022 | -0.029 | -0.032 | 0.08 | 0.207 (active) | 0.008 | -0.129 | 0.067 | 0.023 | 0.046 | -0.043 | 0.081 | 0.032 | 0.199 | 0.025
14 | ATP2A3 isoform 2 (UniProt Q93084) | -0.003 | 0.084 | -0.048 | -0.022 | 0.025 | -0.068 | -0.036 | -0.025 | -0.023 | -0.091 | -0.063 | -0.001 | -0.057 | -0.064 | -0.005 | 0.058 | -0.014 | 0.076 | 0.025 | -0.044
15 | ACO2 (UniProt Q99798) | 0 | -0.022 | 0.102 | -0.085 | 0.03 | -0.088 | -0.024 | 0.078 | -0.026 | 0.041 | 0.021 | -0.025 | -0.02 | 0.013 | -0.118 | -0.013 | 0.043 | -0.016 | -0.064 | -0.522 (active)
